PubChem BioAssay
For part of these data: Entries with a potency or affinity are not part of this list. Active and inactive are the calls of the source. Unless noted, how the calls were made is not given here.

Assays:
[1] = antimalarial activity against Dd2 strain (AID 2302;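 active means growth inhibition above 50% at the single 2 µM test dose, taken to imply half-maximal potency below 2 µM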;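 further: 0% = DMSO untreated growth and 100% = chloroquine plus artemisinin killed control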); conditions: P. falciparum Dd2 in RBCs, LDH growth readout, 72 h; at 2 µM; active compounds read high
[2] = HepG2 cytotoxicity, primary screen, cytotoxicity control for P. falciparum antimalarial project, cell-based, ATP luminescence (AID 2303;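 active means inhibition above 50%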;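 further: 0% = DMSO wells and 100% = digitonin-killed cells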); conditions: HepG2 viability, 24-48 h, at 10 µM, active compounds read high
[3] = molecular target: L-lactate dehydrogenase (Plasmodium falciparum (isolate CDC / Honduras)) (UniProt Q27743); assay: PfLDH activity inhibition – cell lysate, 3D7 strain, counter-screen for P. falciparum growth inhibition project (AID 2304);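 further: 0% = vehicle and 100% = reference inhibitor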; conditions: P. falciparum 3D7 crude extract, LDH APAD/NBT absorbance; at 2 µM; active compounds read high
Chain of L-lactate dehydrogenase (Plasmodium falciparum (isolate CDC / Honduras)) (Q27743 whole entry, looked up): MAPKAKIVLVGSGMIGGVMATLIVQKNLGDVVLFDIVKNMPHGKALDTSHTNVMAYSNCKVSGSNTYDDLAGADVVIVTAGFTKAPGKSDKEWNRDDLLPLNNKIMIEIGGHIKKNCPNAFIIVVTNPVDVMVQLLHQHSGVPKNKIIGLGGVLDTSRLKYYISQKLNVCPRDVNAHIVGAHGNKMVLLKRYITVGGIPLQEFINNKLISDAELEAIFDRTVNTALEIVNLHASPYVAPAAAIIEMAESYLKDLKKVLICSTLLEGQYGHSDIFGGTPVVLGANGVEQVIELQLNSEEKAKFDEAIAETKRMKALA

[4] = inhibition of 3D7 malaria parasite growth – strain 3D7 (AID 2306);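 further: 0% = DMSO wells and 100% = chloroquine plus artemisinin control wells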; conditions: P. falciparum 3D7 erythrocytic growth, LDH absorbance, 72 h; at 2 µM; active compounds read high
[5] = molecular target: Calcium-dependent protein kinase 1 (Plasmodium falciparum (isolate 3D7)) (UniProt P62344); assay: PfCDPK1 kinase inhibitors, biochemical, TCAMS library (AID 1159585; cut-off not given, nearly all actives have IC50 up to about 0.98 µM;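 further: inhibitors leave more ATP so luminescence rises with inhibition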); conditions: recombinant PfCDPK1, Kinase-Glo ATP depletion luminescence
Chain of Calcium-dependent protein kinase 1 (Plasmodium falciparum (isolate 3D7)) (P62344 whole entry, looked up): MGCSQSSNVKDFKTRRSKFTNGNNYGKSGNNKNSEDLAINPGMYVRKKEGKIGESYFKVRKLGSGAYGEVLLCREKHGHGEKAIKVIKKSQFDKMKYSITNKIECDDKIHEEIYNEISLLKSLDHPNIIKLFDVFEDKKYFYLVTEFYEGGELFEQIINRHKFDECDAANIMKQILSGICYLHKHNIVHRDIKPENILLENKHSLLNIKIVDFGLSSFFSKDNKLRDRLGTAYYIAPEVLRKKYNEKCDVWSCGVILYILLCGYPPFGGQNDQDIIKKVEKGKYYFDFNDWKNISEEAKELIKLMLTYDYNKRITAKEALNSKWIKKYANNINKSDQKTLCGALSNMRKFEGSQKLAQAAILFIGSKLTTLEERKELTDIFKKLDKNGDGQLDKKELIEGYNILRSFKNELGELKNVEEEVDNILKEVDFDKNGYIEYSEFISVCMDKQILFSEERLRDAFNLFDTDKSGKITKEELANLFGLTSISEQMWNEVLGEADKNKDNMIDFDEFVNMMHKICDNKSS

[6] = molecular target: Plasmodium falciparum protein kinase 6 (PK6, PF3D7_1337100) (UniProt Q8IDW1); assay: PfPK6 kinase inhibitors, biochemical, TCAMS library (AID 1159586); conditions: recombinant PfPK6, Kinase-Glo ATP depletion luminescence
Chain of Plasmodium falciparum protein kinase 6 (PK6, PF3D7_1337100) (Q8IDW1 1-305): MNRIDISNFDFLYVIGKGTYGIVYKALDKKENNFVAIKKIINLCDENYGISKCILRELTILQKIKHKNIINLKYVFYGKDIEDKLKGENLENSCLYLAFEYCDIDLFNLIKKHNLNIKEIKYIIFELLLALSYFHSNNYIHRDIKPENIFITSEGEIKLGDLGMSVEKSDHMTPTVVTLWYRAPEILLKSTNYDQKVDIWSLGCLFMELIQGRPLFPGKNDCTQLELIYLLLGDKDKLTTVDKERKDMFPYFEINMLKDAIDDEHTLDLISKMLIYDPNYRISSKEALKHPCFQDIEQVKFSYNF

[7] = molecular target: Protein kinase 7 (PK7), Plasmodium falciparum 3D7 (PF3D7_0213400) (UniProt Q7YTF7); assay: inhibition of Plasmodium PK7 catalytic activity – biochemical, TCAMS antimalarial set, Kinase-Glo luminescence (AID 1159587); conditions: recombinant PfPK7, Kinase-Glo ATP depletion luminescence
Chain of Protein kinase 7 (PK7), Plasmodium falciparum 3D7 (PF3D7_0213400) (Q7YTF7 1-343): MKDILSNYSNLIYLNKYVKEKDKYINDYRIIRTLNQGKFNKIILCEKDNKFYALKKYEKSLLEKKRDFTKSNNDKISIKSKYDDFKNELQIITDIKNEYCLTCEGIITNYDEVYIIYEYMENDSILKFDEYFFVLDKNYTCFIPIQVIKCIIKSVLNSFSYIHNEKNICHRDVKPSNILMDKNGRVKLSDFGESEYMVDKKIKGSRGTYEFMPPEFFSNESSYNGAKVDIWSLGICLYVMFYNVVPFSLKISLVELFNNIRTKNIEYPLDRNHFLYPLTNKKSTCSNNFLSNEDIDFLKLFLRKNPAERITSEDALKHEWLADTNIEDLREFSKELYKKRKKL

[8] = molecular target: Calcium-dependent protein kinase 4 (Plasmodium falciparum (isolate 3D7)) (UniProt Q8IBS5); assay: PfCDPK4 kinase inhibitors, biochemical, TCAMS library (AID 1159588; cut-off not given, nearly all actives have IC50 up to about 0.91 µM); conditions: recombinant PfCDPK4, Kinase-Glo ATP depletion luminescence
Chain of Calcium-dependent protein kinase 4 (Plasmodium falciparum (isolate 3D7)) (Q8IBS5 whole entry, looked up): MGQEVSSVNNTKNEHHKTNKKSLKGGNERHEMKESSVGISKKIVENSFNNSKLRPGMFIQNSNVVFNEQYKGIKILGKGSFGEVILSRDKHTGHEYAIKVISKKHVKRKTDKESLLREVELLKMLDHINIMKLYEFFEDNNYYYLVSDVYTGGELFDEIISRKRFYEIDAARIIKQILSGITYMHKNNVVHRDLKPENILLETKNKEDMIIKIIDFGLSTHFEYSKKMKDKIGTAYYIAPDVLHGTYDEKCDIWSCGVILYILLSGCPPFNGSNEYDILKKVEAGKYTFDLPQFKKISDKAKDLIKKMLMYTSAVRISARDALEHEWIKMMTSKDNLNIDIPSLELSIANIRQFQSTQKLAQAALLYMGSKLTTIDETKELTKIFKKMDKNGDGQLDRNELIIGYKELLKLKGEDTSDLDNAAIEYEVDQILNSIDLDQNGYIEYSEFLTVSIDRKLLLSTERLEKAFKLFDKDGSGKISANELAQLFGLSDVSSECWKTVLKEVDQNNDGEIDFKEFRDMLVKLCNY

CCOC(=O)c1c(SCc2cccc(F)c2F)[nH]c2ccccc2c1=O
inactive: inhibition [2] 1% | inhibition [3] -2% | outcome [5] | outcome [6] | outcome [7] | outcome [8]
active: growth inhibition [1] 95% | growth inhibition [4] 98%

Cc1c(F)cc(C(=O)NC2CC2)cc1-c1ccc2c(cnn2S(=O)(=O)c2ccc(F)c(F)c2)c1
inactive: inhibition [2] 49% | inhibition [3] -2% | outcome [5] | outcome [6] | outcome [7] | outcome [8]
active: growth inhibition [1] 76% | growth inhibition [4] 91%

FC(F)(F)c1ccc2nc(-c3cccc(-c4ccc(CNCc5cnn(-c6ccccc6)n5)cc4)c3)[nH]c2c1
inactive: inhibition [2] 14% | inhibition [3] -4% | outcome [5] | outcome [6] | outcome [7] | outcome [8]
active: growth inhibition [1] 67% | growth inhibition [4] 101%

CCOC(=O)c1c(NC(=O)c2ccccc2)sc2c(O)c(CNC3CCCCC3)ccc12
inactive: inhibition [2] 6% | inhibition [3] 1% | outcome [5] | outcome [6] | outcome [7] | outcome [8]
active: growth inhibition [1] 98% | growth inhibition [4] 99%

N#Cc1ccc(N2CCN(Cc3cccc(-c4ccc(-c5nc6ccc(C(F)(F)F)cc6[nH]5)cc4)c3)CC2)nc1
active: growth inhibition [1] 81% | growth inhibition [4] 101%
inactive: inhibition [2] 39% | inhibition [3] -1% | outcome [5] | outcome [6] | outcome [7] | outcome [8]

CN1CCC[C@H]1COc1ccc(CN2CC[C@H](NC(=O)c3ccc(Cl)c(Cl)c3)C2)cc1Br
active: inhibition [2] 81% | growth inhibition [4] 101%
inactive: growth inhibition [1] 20% | inhibition [3] -1% | outcome [5] | outcome [6] | outcome [7] | outcome [8]

Cc1ccc(NCC(=O)Nc2ccc(F)c(Cl)c2)cc1S(=O)(=O)N1CCOCC1
active: growth inhibition [1] 97% | growth inhibition [4] 98%
inactive: inhibition [2] 2% | inhibition [3] 0% | outcome [5] | outcome [6] | outcome [7] | outcome [8]

COc1ccc2nccc([C@@H](O)CN3CCC(NC(=O)C(c4cccs4)N4CCN(c5ccc(F)cc5)CC4)CC3)c2c1 (some centres not stated)
inactive: growth inhibition [1] 45% | inhibition [2] 9% | inhibition [3] 3% | outcome [5] | outcome [6] | outcome [7] | outcome [8]
active: growth inhibition [4] 97%

CC(C)CC1c2[nH]c3ccccc3c2CCN1C(=O)CCc1ccccc1 (configuration not stated)
inactive: inhibition [2] -13% | inhibition [3] -2% | outcome [5] | outcome [6] | outcome [7] | outcome [8]
active: growth inhibition [1] 82% | growth inhibition [4] 92%

O=C(Cc1cc(F)cc(F)c1)NC1CCN(c2ccnc3cc(Cl)ccc23)C1 (configuration not stated)
inactive: inhibition [2] 13% | inhibition [3] 0% | outcome [5] | outcome [6] | outcome [7] | outcome [8]
active: growth inhibition [1] 101% | growth inhibition [4] 82%

CC(C)(C)OC(=O)NCc1ccc(Nc2nnc(-c3cccc(C(=O)NCc4cc(C(F)(F)F)cc(C(F)(F)F)c4)c3)o2)cc1
inactive: growth inhibition [1] 13% | inhibition [2] 4% | inhibition [3] 0% | outcome [5] | outcome [6] | outcome [7] | outcome [8]
active: growth inhibition [4] 90%

O=C(c1ccccc1)N(Cc1ccccc1-c1ccc(CNCCc2ccccc2)cc1)C1CCN(Cc2ccccc2)CC1
inactive: inhibition [3] -7% | outcome [5] | outcome [6] | outcome [7] | outcome [8]
active: growth inhibition [1] 69% | inhibition [2] 95% | growth inhibition [4] 95%

Cc1ccc(O)c(-c2cc(C(=O)Nc3ccc(S(=O)(=O)N4CCCCC4)cc3)[nH]n2)c1
inactive: inhibition [2] 31% | inhibition [3] -4% | outcome [5] | outcome [6] | outcome [7] | outcome [8]
active: growth inhibition [1] 98% | growth inhibition [4] 94%

O=C(c1ccccc1)N1CCC(CN2CCOC(c3ccccc3)(c3ccccc3)C2)CC1
inactive: inhibition [2] 14% | inhibition [3] 1% | outcome [5] | outcome [6] | outcome [7] | outcome [8]
active: growth inhibition [1] 95% | growth inhibition [4] 94%

Fc1cccc(C=NNc2ccnc3ccc(C(F)(F)F)cc23)c1
inactive: inhibition [2] -2% | inhibition [3] -4% | outcome [5] | outcome [6] | outcome [7] | outcome [8]
active: growth inhibition [1] 97% | growth inhibition [4] 100%

CC(CN(C)C)C(=O)Nc1ccc(-c2ccc(-c3nc4ccccc4[nH]3)cc2)cc1 (configuration not stated)
inactive: inhibition [2] 2% | inhibition [3] -3% | outcome [5] | outcome [6] | outcome [7] | outcome [8]
active: growth inhibition [1] 83% | growth inhibition [4] 99%

Fc1ccc2[nH]cc(CCNCc3ccc(-c4cccc(-c5nc6ccccc6[nH]5)c4)cc3)c2c1
inactive: inhibition [3] -3% | outcome [5] | outcome [6] | outcome [7] | outcome [8]
active: growth inhibition [1] 99% | inhibition [2] 69% | growth inhibition [4] 100%

Brc1ccc(Nc2nc(NCc3ccccc3)c3ccccc3n2)cc1
active: growth inhibition [1] 99% | growth inhibition [4] 101%
inactive: inhibition [2] 24% | inhibition [3] -4% | outcome [5] | outcome [6] | outcome [7] | outcome [8]

COc1cc(C(=O)NC2CC(C)(C)N(C)C(C)(C)C2)ccc1-c1nc2cc(Cl)c(Cl)cc2[nH]1
inactive: inhibition [3] 5% | outcome [5] | outcome [6] | outcome [7] | outcome [8]
active: growth inhibition [1] 99% | inhibition [2] 69% | growth inhibition [4] 100%

NC(=O)c1ccc(NCC(=O)Nc2cccc(-c3cccc(-c4nc5ccc(F)cc5[nH]4)c3)c2)cc1
inactive: growth inhibition [1] 32% | inhibition [2] 15% | inhibition [3] -3% | outcome [5] | outcome [6] | outcome [7] | outcome [8]
active: growth inhibition [4] 97%

CC(=O)Nc1ccc2[nH]cc(C3CCN(CC4CCC(NC(=O)/C=C/c5ccc(Cl)c(Cl)c5)CC4)CC3)c2n1 (configuration not stated)
inactive: inhibition [2] 17% | inhibition [3] -1% | outcome [5] | outcome [6] | outcome [7] | outcome [8]
active: growth inhibition [1] 79% | growth inhibition [4] 101%

COc1cc2nc(N3CCC(CNC(=O)c4ccc(-c5ccc(-c6noc(C)n6)cc5)cc4)CC3)nc(N)c2cc1OC
active: growth inhibition [1] 100% | inhibition [2] 96% | growth inhibition [4] 98%
inactive: inhibition [3] 1% | outcome [5] | outcome [6] | outcome [7] | outcome [8]

N=c1n(CCN2CCCCC2)c2ccccc2n1CC(O)c1cccc(Br)c1 (configuration not stated)
active: growth inhibition [4] 86%
inactive: growth inhibition [1] 33% | inhibition [2] 25% | inhibition [3] -1% | outcome [5] | outcome [6] | outcome [7] | outcome [8]

O=C(NCCc1ccccc1)N(Cc1ccccc1-c1cccc(CNCc2ccc3c(c2)OCO3)c1)C1CCN(Cc2ccccc2)CC1
inactive: inhibition [2] 29% | inhibition [3] 5% | outcome [5] | outcome [6] | outcome [7] | outcome [8]
active: growth inhibition [1] 77% | growth inhibition [4] 93%

CC(CN(C)C)C(=O)Nc1ccc(-c2ccc(-c3nc4ccc(C(F)(F)F)cc4[nH]3)cc2)cc1 (configuration not stated)
inactive: inhibition [2] 14% | inhibition [3] 2% | outcome [5] | outcome [6] | outcome [7] | outcome [8]
active: growth inhibition [1] 93% | growth inhibition [4] 101%

O=C(Nc1cccc(CN2CCCN(Cc3ccc(O)cc3)CC2)c1)c1ccc2ccccc2c1
inactive: inhibition [2] 20% | inhibition [3] 1% | outcome [5] | outcome [6] | outcome [7] | outcome [8]
active: growth inhibition [1] 78% | growth inhibition [4] 101%

Cc1cccc(-c2cccc(CNc3nc(NCCc4ccc(O)cc4)nc(N4CCNCC4)n3)c2)c1
active: inhibition [2] 50% | growth inhibition [4] 84%
inactive: growth inhibition [1] -3% | inhibition [3] 0% | outcome [5] | outcome [6] | outcome [7] | outcome [8]

CC[C@H](NC(=O)c1c(CC2CCN(CC(C)=O)CC2)c(-c2ccccc2)nc2ccccc12)c1ccccc1
active: growth inhibition [1] 96% | growth inhibition [4] 97%
inactive: inhibition [2] 7% | inhibition [3] 3% | outcome [5] | outcome [6] | outcome [7] | outcome [8]

COc1ccc(NC(=O)/C=C/c2ccccc2Cl)cc1OCCN1CCC(Cc2cc3ccccc3[nH]2)CC1
active: inhibition [2] 56% | growth inhibition [4] 92%
inactive: growth inhibition [1] 8% | inhibition [3] 0% | outcome [5] | outcome [6] | outcome [7] | outcome [8]

O=C(Nc1cccc(-c2nn3ncccc3c2-c2ccnc(Nc3cccc(C(F)(F)F)c3)n2)c1)c1c(F)cccc1F
active: growth inhibition [1] 68% | growth inhibition [4] 97%
inactive: inhibition [2] 49% | inhibition [3] -2% | outcome [5] | outcome [6] | outcome [7] | outcome [8]

Cc1ccccc1C1CCN(C2CCC(NC(=O)c3csc(-c4cccc(Cl)c4)n3)CC2)CC1 (configuration not stated)
active: growth inhibition [4] 85%
inactive: growth inhibition [1] 42% | inhibition [2] 33% | inhibition [3] 3% | outcome [5] | outcome [6] | outcome [7] | outcome [8]

Nc1ncc(-c2ccc3nccc(-c4ccncc4)c3c2)cc1S(=O)(=O)N1CCCCC1
active: growth inhibition [1] 100% | growth inhibition [4] 100%
inactive: inhibition [2] 25% | inhibition [3] 3% | outcome [5] | outcome [6] | outcome [7] | outcome [8]

CN(C)C(=O)CN1CCN(c2ncnc(N3CCc4c([nH]c5ccccc45)[C@@H]3c3ccc4c(c3)CCO4)n2)CC1
inactive: inhibition [2] 12% | inhibition [3] -1% | outcome [5] | outcome [6] | outcome [7] | outcome [8]
active: growth inhibition [1] 98% | growth inhibition [4] 99%

Clc1cc(Nc2ccnc3ccc(Br)cc23)ccc1Oc1ccc2ccccc2c1Cl
inactive: inhibition [2] 5% | inhibition [3] -5% | outcome [5] | outcome [6] | outcome [7] | outcome [8]
active: growth inhibition [1] 93% | growth inhibition [4] 100%

CC(C)NCc1ccc(-c2cccc(-c3nc4ccc(C(F)(F)F)cc4[nH]3)c2)cc1
inactive: inhibition [2] 21% | inhibition [3] -5% | outcome [5] | outcome [6] | outcome [7] | outcome [8]
active: growth inhibition [1] 100% | growth inhibition [4] 101%

Cc1cccc2[nH]c(-c3ccc(-c4cccc(CN5CCN(CCN6CCOCC6)CC5)c4)s3)nc12
active: growth inhibition [1] 83% | growth inhibition [4] 101%
inactive: inhibition [2] 33% | inhibition [3] -2% | outcome [5] | outcome [6] | outcome [7] | outcome [8]

CC(C)(C)c1ccc(CN2CCCCC(NC(=O)c3cc(-c4ccccc4F)cs3)C2)cc1 (configuration not stated)
active: growth inhibition [1] 99% | growth inhibition [4] 101%
inactive: inhibition [2] 6% | inhibition [3] 3% | outcome [5] | outcome [6] | outcome [7] | outcome [8]

CCN(CC)C(=O)C(=O)c1c[nH]c2ccc(Cl)cc12
active: growth inhibition [1] 96% | growth inhibition [4] 96%
inactive: inhibition [2] 1% | inhibition [3] 0% | outcome [5] | outcome [6] | outcome [7] | outcome [8]

Cc1nc(C)c(CC(=O)Nc2ccc(-c3cccc(-c4nc5c(C)cccc5[nH]4)c3)cc2)s1
active: growth inhibition [4] 101%
inactive: growth inhibition [1] 38% | inhibition [2] 41% | inhibition [3] -1% | outcome [5] | outcome [6] | outcome [7] | outcome [8]
